An excerpt weighted towards active compounds, which were near 28% of everything screened.
CYP2C19 act = increases human CYP2C19 enzyme activity. P33261. recombinant CYP2C19, luciferin-H EGE luminescence; active compounds read high; 0 = fully inhibited enzyme, 1 = untreated enzyme. activation factor at 5 µM. 96,000 tested, under 10 active. AID 1025;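 active means activation factor of at least 2 at 5 µM in the primary screen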
Target sequence (P33261 whole entry, looked up): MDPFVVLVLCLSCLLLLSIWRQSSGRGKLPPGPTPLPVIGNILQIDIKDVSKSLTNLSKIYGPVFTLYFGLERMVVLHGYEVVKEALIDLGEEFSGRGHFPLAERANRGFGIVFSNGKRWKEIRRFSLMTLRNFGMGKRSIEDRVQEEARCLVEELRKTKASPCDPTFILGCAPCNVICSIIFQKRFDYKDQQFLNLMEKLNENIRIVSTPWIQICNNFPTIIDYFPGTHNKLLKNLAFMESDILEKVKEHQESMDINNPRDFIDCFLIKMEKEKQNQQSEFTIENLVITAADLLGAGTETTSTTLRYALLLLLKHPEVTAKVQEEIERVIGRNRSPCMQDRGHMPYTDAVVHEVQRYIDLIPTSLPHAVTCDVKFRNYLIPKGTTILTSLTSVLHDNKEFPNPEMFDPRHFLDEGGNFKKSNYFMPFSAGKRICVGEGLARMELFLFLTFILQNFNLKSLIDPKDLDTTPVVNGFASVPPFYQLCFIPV
CYP2C19 inhib = inhibitors of human CYP2C19. inhibition, % at 5 µM. 96,000 tested, 21% active. CYP2C19 Supersomes, luciferin-H EGE luminescence, 30 min. P33261. AID 778;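 active means CYP2C19 inhibition above a set limit at 5 µM in the primary screen, cut at about 50% in these data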
CYP2C9 inhib = inhibitors of human CYP2C9 | inhibition, % at 5 µM | P11712 | 96,000 tested, 20% active | CYP2C9 Supersomes, luciferin-H conversion, luminescence | AID 777;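 active means blocking of liver enzyme CYP2C9 beyond about 50% at 5 µM, limit read from the data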
D1 mod = allosteric modulators of human D1 dopamine receptor. HEK293 D1, CRE-luciferase, dopamine EC30 potentiation; actives deviate in either direction. P21728. 58,000 tested, 5.9% active. B-score at 10 µM. AID 641;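 active means luminescence count or its row- and column-corrected plate score outside the 99.7% band of the plate's sample wells, on either side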
hDAT+cocaine = modulates human dopamine transporter uptake under cocaine; Q01959; LLC-PK1 hDAT cells, [14C]-dopamine uptake with cocaine IC80; actives deviate in either direction; B-score at 10 µM; 110,000 tested, 1.3% active;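 active means Z score or B-score, a plate-position-corrected score, falls beyond the plate's 99.7% confidence bounds, in either direction; inactive means both scores lie inside the 99.7% bounds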
CYP2C9 act = activators of human CYP2C9 | 96,000 tested, 1.4% active | activation factor at 5 µM | recombinant CYP2C9, luciferin-H conversion, luminescence; active compounds read high; factor 1 = untreated enzyme, 0 = blocked | P11712;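 active means activation factor of 2 or more for CYP2C9 at a 5 µM dose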
D1 mod confirm = confirmation of human D1 dopamine receptor allosteric modulators; shares compounds with D1 mod; HEK293 D1 CRE-luciferase, dopamine EC30 potentiation; active compounds read high; luminescence at 10 µM; 2,200 tested, 88% active; AID 642;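 active means luminescence in either of two replicates above the same-plate mean plus 3 SD of the low-dose dopamine control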
D1 ag no DA = D1 (human) signaling in absence of dopamine; shares compounds with D1 mod; HEK293 D1 CRE-luciferase, luminescence, no dopamine; active compounds read high; luminescence at 10 µM; 1,900 tested, 0.8% active; AID 646; in the data active means luminescence above about 3900
Isoprot counter = alters isoproterenol CRE-luciferase response in HEK293 cells | 2,200 tested, 63% active | shares compounds with D1 mod | AID 647 | calls only at 10 µM | HEK293 D1 CRE-luciferase, isoproterenol EC30 counter-screen;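 active means luminescence in either replicate above plate mean of wells with a partly effective reference agonist dose plus 3 SD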;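 further: isoproterenol raises cAMP through native beta-adrenoceptor Gs so signal bypasses D1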
Numbers stand for hits; 0 = inactive; - = not tested or not shown; + = active, no number.

SMILES	CYP2C19 act	CYP2C19 inhib	CYP2C9 inhib	D1 mod	hDAT+cocaine	CYP2C9 act	D1 mod confirm	D1 ag no DA	Isoprot counter
CC(=O)N(C)c1nnc(-c2ccccn2)s1	-	-	-	-	0	-	-	-	-
CCc1ccc(C2C(C#N)=C(N)SC(N)=C2C#N)s1	0	0	75.7	7.29	0	0	8708	0	+
Cc1ccc(/C=N/n2cnnc2)s1	0	0	0	-	0	0	-	-	-
O=C(NCC1CCCO1)C1CCCN(Cc2cnn(-c3ccccc3)c2-n2cccc2)C1 (stereo unspecified)	0	0	0	0	0	0	-	-	-
Cc1cc(C)cc(N2CC34C=CC(O3)C(C(=O)OCC(=O)NCc3ccco3)C4C2=O)c1 (stereo unspecified)	0	0	0	0	0	0	-	-	-
CCOc1ccc(C(=O)NCC(=O)OC(C)C(=O)NCc2ccco2)cc1OCC (stereo unspecified)	0	0	0	6	0	0	0	-	+
FC(F)(F)C(F)(F)C(F)(F)c1nnc2ccc(N3CCOCC3)nn12	0	76	76	11	0	0	18088	0	+
CCOC(=O)Cc1[nH]nc2c1C(c1cccc(OC)c1OC)C(C#N)=C(N)O2 (stereo unspecified)	0	0	0	6.32	0	0	7976	0	0
Cc1c(C(=O)NCc2cccnc2)oc2ccc(S(=O)(=O)N3CCCCC3)cc12	-	-	-	0	0	-	-	-	-
CC/C(C)=N\N=C\c1c(O)n(CC)c2cc(C3=NNC(=O)CC3)ccc12	-	-	-	-	0	-	-	-	-
COC(=O)C(N)CCCCN (stereo unspecified)	-	-	-	-	0	-	-	-	-
COc1cccc(C2C3(C#N)C(N)=NC(OC)(OC)C23C#N)c1 (stereo unspecified)	0	0	0	-	0	0	-	-	-
O=S(=O)(c1cccs1)N1CCN(c2ccccn2)CC1	-	-	-	10.7	0	-	10548	0	0
Cc1nc2ccccn2c1/C(O)=C1\C(=O)C(=O)N(CCCN(C)C)C1c1ccc(Cl)cc1 (stereo unspecified)	-	-	-	0	-	-	-	-	-
COc1cccc(-n2c(SCC(=O)Nc3cc(C)on3)nc3c([nH]c4ccccc43)c2=O)c1	0	0	54	5.7	0	0	10104	0	+
CCCCn1cc(C(C)(C)C)c(C#N)c1NC(C)=O	0	0	0	6	0	0	9748	0	+
COc1ccc(-c2cc(CCCC(=O)NCCc3ccc(OC)cc3OC)no2)cc1	-	-	-	0	0	-	-	-	-
NC(=O)CC(NC(=O)Cc1ccc(Cl)cc1)c1ccc(NCc2ccccc2)c([N+](=O)[O-])c1 (stereo unspecified)	-	-	-	-	0	-	-	-	-
N#CC1=C(N)N(c2ccccc2)C2=C(C(=O)CCC2)C1c1ccsc1 (stereo unspecified)	0	0	0	8.34	0	0	17976	0	0
COc1cc(CCC(=O)OCC(=O)Nc2nc(C)c(Cl)cc2Cl)cc(OC)c1OC	0	0	0	-	0	0	-	-	-
CC(=O)Nc1sc(C)c(C)c1CN1CCN(S(=O)(=O)c2ccccc2)CC1	0	0	0	0	0	0	-	-	-
O=C(Cn1cc2c(n1)CCCC2)N1CCc2ccccc21	0	0	0	0	0	0	-	-	-
CCCOc1ccc(C(=O)Nc2ccc(N3CCN(C(C)=O)CC3)cc2)cc1	-	-	-	3	0	-	0	0	0
O=S(=O)(c1cccc(-c2nc3n(n2)Cc2ccccc2-3)c1)N1CCCC1	0	0	0	4.87	0	0	7316	0	+
CC(=O)Nc1ccc(S(=O)(=O)N2CCCc3ccccc32)cc1	0	0	0	0	0	0	-	-	-
CCN=C(Nc1ccc2c(c1)OCO2)SC1CC(=O)N(c2ccccc2F)C1=O (stereo unspecified)	0	0	100	6.4	0	0	12104	0	+
CSCCC(NC(=O)c1ccccc1)C(=O)NCc1ccco1 (stereo unspecified)	0	0	0	0	0	0	-	-	-
C=CCNc1sc(C(=O)c2cccs2)c(N)c1C#N	-	-	-	16	0	-	22248	0	+
CCOC(=O)N1CCN(Cc2nc(N)nc(Nc3ccc(Oc4ccccc4)cc3)n2)CC1	0	0	81	3.5	0	0	12388	0	+

Source: PubChem (several laboratories)
